ADAM10 inh = ADAM10 inhibition, QFRET primary screen; AID 720582; hit rate 0.62% among 370,000; inhibition, % at 7 µM; recombinant ADAM10, EDANS/DABCYL FRET peptide cleavage, 3 h;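 active = inhibition above a per-campaign cutoff equal to the mean of compounds falling between control-based bounds plus 3 SD, cut at about 20% in these data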;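 also: 0% = DMSO wells while the 100% control is not disclosed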
KLK7 zymogen act = activators of human kallikrein-7 zymogen; P49862; purified proKLK7, EDANS-DABCYL substrate fluorescence; 100% is mature enzyme control, 0% vehicle; activation, % at 7 µM; hit rate 0.9% among 370,000; AID 652039;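 active = activation above the mean of all tested compounds plus 3 SD, computed per campaign excluding outliers beyond control limits, cut at about 13% in these data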
ADAM17 inh = ADAM17 inhibition, QFRET primary screen. inhibition, % at 6.95 µM. AID 720648. recombinant ADAM17, EDANS/DABCYL FRET peptide cleavage. P78536. hit rate 0.83% among 370,000;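 active = inhibition above the mean of compounds lying between control limits plus 3 SD, set per campaign, cut at about 8.5% in these data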;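 also: 0% = DMSO-only wells as the low control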
GRIN3A LBD mod = modulates the human NR3A ligand-binding domain | NR3A LBD differential scanning fluorimetry, Tm shift; 0% = protein alone, 100% = glycine-bound protein | AID 1259313 | hit rate 2.5% among 340,000 | Tm shift relative to glycine control, % at 25 µM;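 active = melting temperature shift of at least 10% of the positive control shift, at one fixed dose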
FAS-TE inh = blocks the thioesterase domain of human fatty acid synthase; recombinant FAS-TE, OMFH fluorogenic substrate, fluorescence endpoint; P49327; hit rate 0.67% among 360,000; AID 602261; inhibition, % at 15 µM;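 active = compounds whose normalised, plate-corrected inhibition of enzyme fluorescence in the single-dose primary screen is 50% or more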;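 also: 0% = DMSO with enzyme and 100% = substrate without enzyme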
An asterisk follows results filed as active; i = inactive; nt = no result shown. An excerpt weighted towards active compounds, which were near 4.6% of everything screened.

SMILES | ADAM10 inh | KLK7 zymogen act | ADAM17 inh | GRIN3A LBD mod | FAS-TE inh
COc1ccc(C(=O)c2sc3nc(-c4ccccc4)ccc3c2N)cc1 | nt | nt | nt | 18* | 25
CCOC(=O)CN1CCCc2nc(C)c(C)cc21 | i | 29* | -189 | nt | nt
COC(=O)c1cccc(NC(=O)c2ccc(OC)c(Cl)c2)c1 | 9 | 0 | -4 | 8 | 13
NC(=O)c1ccccc1OCc1cccc2ccccc12 | -1 | 0 | 2 | -1 | 2
Cc1ccc(-c2ccc(=O)n(Cc3ccc(F)cc3)n2)cc1 | -3 | 0 | -4 | -1 | 21
O=C(Nc1ccccc1)n1ccc2ccc(-c3ccc4cc[nH]c4c3)cc21 | -102 | -3 | -36 | nt | nt
O=C1c2ccccc2NC(c2ccccc2)N1NS(=O)(=O)c1ccccc1 (centres undefined) | -14 | 2 | -4 | 0 | -10
CCOc1ccccc1N1CCN(C(=O)CCNS(=O)(=O)c2ccccc2F)CC1 | -8 | 0 | -1 | 41* | -2
CCO[C@H]1OC(C(=O)O)=C[C@@H](c2cn(C(C)=O)c3ccccc23)[C@@H]1CCCO | 2 | 0 | -1 | 13* | -13
COc1ccc(-c2nc(C#N)c(NCCCN3CCOCC3)o2)cc1 | i | 0 | -191 | 2 | -11
Cc1ccc(N(C)c2nc(N)nc(N)c2N=O)cc1 | -25 | 44* | -6 | nt | nt
O=C(N/N=C/c1ccc(Br)s1)Nc1ccccc1 | -3 | 0 | 0 | 20* | 26
COC(=O)/C(=C/c1c[nH]c2ccccc12)[N+](=O)[O-] | 0 | 0 | 0 | 16* | -5
CCOc1ccc(NC(=O)COC(=O)CCCc2c[nH]c3ccccc23)cc1 | 9 | 0 | 7 | 28* | 14
COc1ccc(NC(=O)CSc2ncnc3scc(-c4ccc(C)cc4)c23)cc1OC | 2 | 0 | 1 | nt | nt
Oc1ccc2ccccc2c1/C=N/Nc1nnc(-c2ncc[nH]2)c2ccccc12 | 7 | 0 | 5 | 21* | 18
CCOC(=O)C1=C(N)Oc2cc(O)ccc2C1c1cccc(Cl)c1 (centres undefined) | -2 | 0 | -2 | 13* | 40
Cc1ccc(C(O)(C(=O)NNc2ccccn2)c2ccc(C)cc2)cc1 | 1 | 2 | -3 | -1 | -1
N/C(=N\N=C\c1cccs1)SC1CC(=O)N(c2ccc(Br)cc2)C1=O (centres undefined) | 17 | 0 | 8 | 5 | 9
O=C(N/N=C/c1c[nH]c2ccccc12)c1sc2ccccc2c1Cl | 3 | -72 | 1 | 35* | 14
CCCc1nn(C)c(C(=O)Nc2cccc(CC)c2)c1Cl | 0 | 0 | 5 | 12* | 11
O=C(CN1c2ccccc2Sc2ccccc21)N/N=C/c1ccc(Cl)cc1Cl | 5 | 0 | -3 | 15* | 36
CC1(C)Cc2c(sc(NC(=O)c3ccccc3)c2C(=O)O)CO1 | 1 | -1 | -2 | 10* | -2
CC[C@]12c3[nH]c4ccc(OC)cc4c3CCN1C(=O)C(CC(=O)NCC13CC4CC(CC(C4)C1)C3)C[C@@H]2C(=O)N1CCN(C(=O)c2ccco2)CC1 (some centres undefined) | nt | nt | nt | 1 | 8
CC(=O)Nc1ccc(-c2csc(N/N=C\c3ccncc3)n2)cc1 | -9 | 0 | -3 | 15* | 1
SMILES | ADAM10 inh | KLK7 zymogen act | ADAM17 inh | GRIN3A LBD mod | FAS-TE inh
CN(C)S(=O)(=O)c1cccc(N=C2NN=C(c3ccccc3)CS2)c1 | 2 | 0 | 1 | -1 | nt
N#C/C(=C\c1ccc([N+](=O)[O-])o1)c1nc2ccccc2[nH]1 | -5 | 0 | -3 | 22* | nt
O=C(O)c1ccc(COc2ccccc2Cl)cc1 | -8 | 1 | -5 | 13* | -7
CC1Cc2nc(SCC(=O)c3ccccc3)n(Cc3ccccc3)c(=O)c2S1 (centres undefined) | 20* | -1 | 3 | 8 | 25
O=C(CCc1c[nH]c2ccccc12)Nc1ccc(Oc2cccnc2)cc1 | -2 | 0 | 0 | nt | nt
Cn1cccc1-c1cc(C(=O)N/N=C/c2ccc([N+](=O)[O-])cc2)[nH]n1 | 9 | 0 | 7 | 28* | 0
COC(=O)C1CN(Cc2cn(Cc3ccccc3)nn2)CCS(=O)(=O)N1Cc1ccc(OC)cc1 (centres undefined) | -7 | 0 | -3 | nt | nt
CN1CCN(c2nc(C#N)cc(-c3ccccc3)n2)CC1 | -36 | 7 | -17 | 11* | -3
O=[N+]([O-])c1ccc(N/N=C/c2cccc(O)c2)cc1 | 2 | -1 | 8 | 26* | 12
